This is one part of a sample in which the strongest signals are shown more often than they occur.
Assays:
Assay in all cases: glycan array binding signal (z-score within array); higher = stronger binding
[1] = target: Fuc(a1-2)Gal; conditions: glycan notation: IUPAC condensed, linker removed
Procedure, shortened: (§1)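 The binding signal is a Z-score computed within each array. Data were drawn from 3228 arrays in the Consortium for Functional Glycomics database, restricted to those with a known protein sequence. Scores were averaged over arrays of the same protein sequence at different concentrations or buffers, and over linkers, and negative values can be taken as non-binding.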

[2] = target: Fuc(a1-2)Gal(b1-3)GalNAc; conditions: glycan notation: IUPAC condensed, linker removed; mutation: H213R,G256S
Procedure, shortened: as §1

[3] = target: Fuc(a1-2)Gal(b1-4)Glc6S; conditions: glycan notation: IUPAC condensed, linker removed
Procedure, shortened: as §1

[4] = target: Fuc(a1-2)Gal(b1-4)[Fuc(a1-3)]GlcNAc(b1-3)Gal(b1-4)[Fuc(a1-3)]GlcNAc(b1-3)Gal(b1-4)[Fuc(a1-3)]GlcNAc; conditions: glycan notation: IUPAC condensed, linker removed
Procedure, shortened: as §1

[5] = target: Fuc(a1-2)[GalNAc(a1-3)]Gal(b1-4)[Fuc(a1-3)]GlcNAc; conditions: glycan notation: IUPAC condensed, linker removed; mutation: H213R,G256S
Procedure, shortened: as §1

[6] = target: Fuc(a1-3)GlcNAc; conditions: glycan notation: IUPAC condensed, linker removed
Procedure, shortened: as §1

[7] = target: Fuc(a1-3)[Gal(b1-4)]GlcNAc(b1-4)Gal(b1-4)[Fuc(a1-3)]GlcNAc; conditions: glycan notation: IUPAC condensed, linker removed; mutation: H213R,G256S
Procedure, shortened: as §1

[8] = target: Gal(a1-4)Gal(b1-4)Glc; conditions: glycan notation: IUPAC condensed, linker removed; mutation: H213R,G256S
Procedure, shortened: as §1

[9] = target: Gal(a1-4)GlcNAc; conditions: glycan notation: IUPAC condensed, linker removed; mutation: H213R,G256S
Procedure, shortened: as §1

[10] = target: Gal3S(b1-3)GalNAc; conditions: glycan notation: IUPAC condensed, linker removed; mutation: H213R,G256S
Procedure, shortened: as §1

[11] = target: Gal3S(b1-4)[Fuc(a1-3)]Glc; conditions: glycan notation: IUPAC condensed, linker removed; mutation: H213R,G256S
Procedure, shortened: as §1

[12] = target: Gal3S6S(b1-4)GlcNAc6S; conditions: glycan notation: IUPAC condensed, linker removed; mutation: H213R,G256S
Procedure, shortened: as §1

[13] = target: Gal6S(b1-4)Glc6S; conditions: glycan notation: IUPAC condensed, linker removed; mutation: H213R,G256S
Procedure, shortened: as §1

[14] = target: Glc(b1-6)Glc; conditions: glycan notation: IUPAC condensed, linker removed; mutation: H213R,G256S
Procedure, shortened: as §1

[15] = target: Kdn(a2-3)Gal(b1-4)GlcNAc; conditions: glycan notation: IUPAC condensed, linker removed; mutation: H213R,G256S
Procedure, shortened: as §1

[16] = target: Man(a1-2)Man(a1-3)[Man(a1-2)Man(a1-6)]Man(a1-6)[Man(a1-2)Man(a1-2)Man(a1-3)]Man(b1-4)GlcNAc(b1-4)GlcNAc; conditions: glycan notation: IUPAC condensed, linker removed; mutation: H213R,G256S
Procedure, shortened: as §1

[17] = target: Neu5Ac(a2-3)Gal(b1-3)GalNAc; conditions: glycan notation: IUPAC condensed, linker removed; mutation: H213R,G256S
Procedure, shortened: as §1

[18] = target: Neu5Ac(a2-3)Gal(b1-3)[Neu5Ac(a2-3)Gal(b1-4)]GlcNAc; conditions: glycan notation: IUPAC condensed, linker removed; mutation: H213R,G256S
Procedure, shortened: as §1

[19] = target: Neu5Ac(a2-3)Gal(b1-4)[Fuc(a1-3)]GlcNAc(b1-3)Gal(b1-4)GlcNAc; conditions: glycan notation: IUPAC condensed, linker removed; mutation: H213R,G256S
Procedure, shortened: as §1

[20] = target: Neu5Ac(a2-6)Gal(b1-4)GlcNAc6S; conditions: glycan notation: IUPAC condensed, linker removed; mutation: H213R,G256S
Procedure, shortened: as §1

[21] = target: Neu5Gc(a2-3)Gal(b1-4)GlcNAc; conditions: glycan notation: IUPAC condensed, linker removed; mutation: H213R,G256S
Procedure, shortened: as §1

[22] = target: Fuc(a1-2)Gal(b1-3)GlcNAc(b1-3)GalNAc; conditions: glycan notation: IUPAC condensed, linker removed; mutation: N224Q
Procedure, shortened: as §1

[23] = target: Fuc(a1-2)Gal(b1-3)[Fuc(a1-4)]GlcNAc(b1-2)Man(a1-3)[Fuc(a1-2)Gal(b1-3)[Fuc(a1-4)]GlcNAc(b1-2)Man(a1-6)]Man(b1-4)GlcNAc(b1-4)[Fuc(a1-6)]GlcNAc(b1-4)[Fuc(a1-6)]GlcNAc; conditions: glycan notation: IUPAC condensed, linker removed; mutation: N224Q
Procedure, shortened: as §1

[24] = target: Fuc(a1-2)Gal(b1-4)GlcNAc(b1-3)Gal(b1-4)GlcNAc(b1-2)Man(a1-3)[Fuc(a1-2)Gal(b1-4)GlcNAc(b1-3)Gal(b1-4)GlcNAc(b1-2)Man(a1-6)]Man(b1-4)GlcNAc(b1-4)GlcNAc; conditions: glycan notation: IUPAC condensed, linker removed; mutation: N224Q
Procedure, shortened: as §1

[25] = target: Fuc(a1-2)Gal(b1-4)[Fuc(a1-3)]GlcNAc; conditions: glycan notation: IUPAC condensed, linker removed; mutation: N224Q
Procedure, shortened: as §1

[26] = target: Fuc(a1-2)Gal(b1-4)[Fuc(a1-3)]GlcNAc(b1-3)Gal(b1-4)[Fuc(a1-3)]GlcNAc; conditions: glycan notation: IUPAC condensed, linker removed; mutation: N224Q
Procedure, shortened: as §1

[27] = target: Fuc(a1-2)Gal6S(b1-4)Glc; conditions: glycan notation: IUPAC condensed, linker removed; mutation: N224Q
Procedure, shortened: as §1

[28] = target: Fuc(a1-2)[Gal(a1-3)]Gal(b1-4)GlcNAc(b1-2)Man; conditions: glycan notation: IUPAC condensed, linker removed; mutation: N224Q
Procedure, shortened: as §1

[29] = target: Fuc(a1-2)[Gal(a1-3)]Gal(b1-4)GlcNAc(b1-2)Man(a1-3)[Fuc(a1-2)[Gal(a1-3)]Gal(b1-4)GlcNAc(b1-2)Man(a1-6)]Man(b1-4)GlcNAc(b1-4)[Fuc(a1-6)]GlcNAc; conditions: glycan notation: IUPAC condensed, linker removed; mutation: N224Q
Procedure, shortened: as §1

[30] = target: Fuc(a1-2)[Gal(a1-4)]Gal(b1-4)GlcNAc; conditions: glycan notation: IUPAC condensed, linker removed; mutation: N224Q
Procedure, shortened: as §1

[31] = target: Fuc(a1-2)[GalNAc(a1-3)]Gal; conditions: glycan notation: IUPAC condensed, linker removed; mutation: N224Q
Procedure, shortened: as §1

[32] = target: Fuc(a1-2)[GalNAc(a1-3)]Gal(b1-4)Glc; conditions: glycan notation: IUPAC condensed, linker removed; mutation: N224Q
Procedure, shortened: as §1

[33] = target: Fuc(a1-2)[GalNAc(a1-3)]Gal(b1-4)GlcNAc(b1-3)GalNAc; conditions: glycan notation: IUPAC condensed, linker removed; mutation: N224Q
Procedure, shortened: as §1

[34] = target: Fuc(a1-2)[GalNAc(a1-4)]Gal(b1-4)GlcNAc; conditions: glycan notation: IUPAC condensed, linker removed; mutation: N224Q
Procedure, shortened: as §1

[35] = target: Fuc(a1-3)[Gal(b1-4)]GlcNAc(b1-2)Man; conditions: glycan notation: IUPAC condensed, linker removed; mutation: N224Q
Procedure, shortened: as §1

[36] = target: Fuc(a1-3)[Gal(b1-4)]GlcNAc(b1-3)Gal(b1-4)[Fuc(a1-3)]GlcNAc; conditions: glycan notation: IUPAC condensed, linker removed; mutation: N224Q
Procedure, shortened: as §1

[37] = target: Fuc(a1-3)[Gal(b1-4)]GlcNAc(b1-6)[Gal(b1-3)GlcNAc(b1-3)]Gal(b1-4)Glc; conditions: glycan notation: IUPAC condensed, linker removed; mutation: N224Q
Procedure, shortened: as §1

[38] = target: Fuc(a1-3)[Gal(b1-4)]GlcNAc6S; conditions: glycan notation: IUPAC condensed, linker removed; mutation: N224Q
Procedure, shortened: as §1

[39] = target: Fuc(a1-4)GlcNAc; conditions: glycan notation: IUPAC condensed, linker removed; mutation: N224Q
Procedure, shortened: as §1

[40] = target: Fuc(b1-3)GlcNAc; conditions: glycan notation: IUPAC condensed, linker removed; mutation: N224Q
Procedure, shortened: as §1

[41] = target: Gal(b1-3)GalNAc(a1-3)[Fuc(a1-2)]Gal(b1-4)Glc; conditions: glycan notation: IUPAC condensed, linker removed; mutation: N224Q
Procedure, shortened: as §1

[42] = target: Gal(b1-3)GlcNAc(b1-2)[Gal(b1-3)GlcNAc(b1-6)]Man(a1-6)[Gal(b1-3)GlcNAc(b1-2)Man(a1-3)]Man(b1-4)GlcNAc(b1-4)GlcNAc; conditions: glycan notation: IUPAC condensed, linker removed; mutation: N224Q
Procedure, shortened: as §1

[43] = target: Gal(b1-3)GlcNAc(b1-6)Gal(b1-4)GlcNAc; conditions: glycan notation: IUPAC condensed, linker removed; mutation: N224Q
Procedure, shortened: as §1

[44] = target: Gal(b1-3)GlcNAc6S; conditions: glycan notation: IUPAC condensed, linker removed; mutation: N224Q
Procedure, shortened: as §1

[45] = target: Gal(b1-4)GlcNAc; conditions: glycan notation: IUPAC condensed, linker removed; mutation: N224Q
Procedure, shortened: as §1

[46] = target: Gal(b1-4)GlcNAc(b1-2)Man(a1-3)[Gal(b1-4)GlcNAc(b1-2)Man(a1-6)]Man(b1-4)GlcNAc(b1-4)GlcNAc; conditions: glycan notation: IUPAC condensed, linker removed; mutation: N224Q
Procedure, shortened: as §1

[47] = target: Gal(b1-4)GlcNAc(b1-2)Man(a1-3)[Gal(b1-4)GlcNAc(b1-2)Man(a1-6)]Man(b1-4)GlcNAc(b1-4)[Fuc(a1-6)]GlcNAc; conditions: glycan notation: IUPAC condensed, linker removed; mutation: N224Q
Procedure, shortened: as §1

B1: CD23 (Homo sapiens) (protein)
chain: MELQVSSGFVCNTCPEKWINFQRKCYYFGKGTKQWVHARYACDDMEGQLVSIHSPEEQDFLTKRASHTGSWIGLRNLDLKGEFIWVDGSHVDYSNWAPGEPTSRSQSEDCVMMRGSGRWNDAFCDRKLGAWVCDRLATCTPPASEGSAESMGPDSRPDPDGRLPTPSAPLHS
glycan array binding signal (z-score) ([1]; mutation: H213R,G256S): 0.42 | glycan array binding signal (z-score) [2]: 0.764 | glycan array binding signal (z-score) ([3]; mutation: H213R,G256S): 0.623 | glycan array binding signal (z-score) ([4]; mutation: H213R,G256S): 1.02 | glycan array binding signal (z-score) [5]: -0.361 | glycan array binding signal (z-score) ([6]; mutation: H213R,G256S): -0.166 | glycan array binding signal (z-score) [7]: 0.007 | glycan array binding signal (z-score) [8]: -0.15 | glycan array binding signal (z-score) [9]: 0.434 | glycan array binding signal (z-score) [10]: -0.308 | glycan array binding signal (z-score) [11]: -0.106 | glycan array binding signal (z-score) [12]: 1.06 | glycan array binding signal (z-score) [13]: 0.798 | glycan array binding signal (z-score) [14]: -0.561 | glycan array binding signal (z-score) [15]: -0.386 | glycan array binding signal (z-score) [16]: 0.376 | glycan array binding signal (z-score) [17]: -0.283 | glycan array binding signal (z-score) [18]: -0.301 | glycan array binding signal (z-score) [19]: 0.869 | glycan array binding signal (z-score) [20]: -0.002 | glycan array binding signal (z-score) [21]: 0.062

B2: AAL (Aleuria aurantia) (protein)
chain: MPTEFLYTSKIAAISWAATGGRQQRVYFQDLNGKIREAQRGGDNPWTGGSSQNVIGEAKLFSPLAAVTWKSAQGIQIRVYCVNKDNILSEFVYDGSKWITGQLGSVGVKVGSNSKLAALQWGGSESAPPNIRVYYQKSNGSGSSIHEYVWSGKWTAGASFGSTVPGTGIGATAIGPGRLRIYYQATDNKIREHCWDSNSWYVGGFSASASAGVSIAAISWGSTPQIRVYWQKGREELYEAAYGGSWNTPGQIKDASRPTPSLPDTFIAANSSGNIDISVFFQASGVSLQQWQWISGKGWSIGAVVPTGTPAGW
glycan array binding signal (z-score) ([1]; mutation: N224Q): 4.67 | glycan array binding signal (z-score) [22]: -0.263 | glycan array binding signal (z-score) [23]: 0.006 | glycan array binding signal (z-score) ([3]; mutation: N224Q): 2.29 | glycan array binding signal (z-score) [24]: 6.34 | glycan array binding signal (z-score) [25]: 3.69 | glycan array binding signal (z-score) [26]: 3.57 | glycan array binding signal (z-score) ([4]; mutation: N224Q): 3.95 | glycan array binding signal (z-score) [27]: 3.32 | glycan array binding signal (z-score) [28]: -0.285 | glycan array binding signal (z-score) [29]: -0.153 | glycan array binding signal (z-score) [30]: 5.8 | glycan array binding signal (z-score) [31]: 0.989 | glycan array binding signal (z-score) [32]: -0.309 | glycan array binding signal (z-score) [33]: -0.32 | glycan array binding signal (z-score) [34]: 5.38 | glycan array binding signal (z-score) ([6]; mutation: N224Q): 3.92 | glycan array binding signal (z-score) [35]: -0.29 | glycan array binding signal (z-score) [36]: 1.96 | glycan array binding signal (z-score) [37]: 0.019 | glycan array binding signal (z-score) [38]: -0.274 | glycan array binding signal (z-score) [39]: 6.22 | glycan array binding signal (z-score) [40]: 4.57 | glycan array binding signal (z-score) [41]: -0.303 | glycan array binding signal (z-score) [42]: -0.296 | glycan array binding signal (z-score) [43]: -0.317 | glycan array binding signal (z-score) [44]: -0.309 | glycan array binding signal (z-score) [45]: -0.324 | glycan array binding signal (z-score) [46]: -0.316 | glycan array binding signal (z-score) [47]: -0.216

Reference: the supplement of paper PMC8728848
